Results reported in the supplement of paper PMC10981050.
Where a name gives a salt, the structure may show the parent alone.

Tested on: MOLM14
Test: cell viability relative to vehicle control; higher = less cytotoxic
Settings: 10 µM; SRSF2 genotype: SRSF2 P95H/wt
How it was run: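 Each screen used CRISPR-edited mutant and wild-type clones from four leukaemia lines. Compounds were acoustically dispensed at a single 10 µM dose, and CellTiter-Glo luminescence was read after 48 h with the supernatant first removed. Viability was analysed in Genedata Screener and given as percent of the on-plate vehicle control.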

Compound | cell viability [%]
Cc1cc(/N=N/c2ccc(S(=O)(=O)Nc3ccccn3)cc2)c(N)cc1O | 36.3
CC(C)OC(=O)CCC/C=C\C[C@@H]1[C@@H](CC[C@@H](O)CCc2ccccc2)[C@H](O)C[C@@H]1O [Latanoprost] | 88
COc1c(O[C@@H]2O[C@H](CO)[C@@H](O)[C@H](O)[C@H]2O)cc2occ(-c3ccc(O)cc3)c(=O)c2c1O [Tectoridin] | 91.8
Cc1ccccc1C(OCCN(C)C)c1ccccc1 (configuration not stated) [Orphenadrine citrate (Norflex)] | 93.3
CCCCCCCCCCCCCCCC(=O)O[C@@H]1[C@@H](O)[C@@H](O)[C@@H]([C@H](NC(=O)[C@@H]2C[C@@H](CCC)CN2C)[C@H](C)Cl)O[C@@H]1SC [Clindamycin palmitate HCl] | 101
CN(C)c1ccc(-c2nc3ncc(Cl)c(N4CCN(CC(=O)Nc5nccs5)CC4)c3[nH]2)cc1 | 78.9
C[C@]12CC[C@@H]3c4ccc(O)cc4CC[C@H]3[C@@H]1CC[C@@H]2O [Estradiol] | 95.3
COc1cc(OCc2cccc(-c3ccccc3)c2C)cc(OC)c1CN1CCCC[C@H]1C(=O)O [PD-1/PD-L1 inhibitor 1] | 89.8

Same assay, conditions: 10 µM; SRSF2 genotype: SRSF2 wt/wt

Compound | cell viability [%]
Oc1ccc(OCc2ccccc2)cc1 [Monobenzone (Benoquin)] | 11.3
CNCCCC12CCC(c3ccccc31)c1ccccc12 [Maprotiline hydrochloride] | 83.2
O=C(O)[C@H]1O[C@@H](Oc2cc3oc(-c4ccc(O)cc4)cc(=O)c3c(O)c2O)[C@H](O)[C@@H](O)[C@@H]1O [Scutellarin] | 105
Cn1nnc(-c2ccc(-c3ccc(N4C[C@H](COP(=O)(O)O)OC4=O)cc3F)cn2)n1 [Tedizolid Phosphate] | 92.3
Cc1onc(-c2c(F)cccc2Cl)c1C(=O)N[C@@H]1C(=O)N2[C@@H]1SC(C)(C)[C@@H]2C(=O)O [Flucloxacillin sodium] | 96.5
CC(=O)Nc1ccccc1 [Acetanilide (Antifebrin)] | 101
CCOC(=O)c1c(C)n(C)c2ccc(O)cc12 [Mecarbinate] | 112
CC#CC(=O)N1CCC[C@H]1c1nc(-c2ccc(C(=O)Nc3ccccn3)cc2)c2c(N)nccn12 [Acalabrutinib (ACP-196)] | 100
CN/C(=N\CCSCc1nc[nH]c1C)NC#N [Cimetidine (Tagamet)] | 102
CCCC1O[C@@H]2C[C@H]3[C@@H]4CCC5=CC(=O)C=C[C@]5(C)[C@H]4[C@@H](O)C[C@]3(C)[C@]2(C(=O)CO)O1 (some centres not stated) [Budesonide] | 84
CO/N=C1\C[C@]2(C[C@@H]3C[C@@H](C/C=C(\C)C[C@@H](C)/C=C/C=C4\CO[C@@H]5[C@H](O)C(C)=C[C@@H](C(=O)O3)[C@]45O)O2)O[C@H](/C(C)=C/C(C)C)[C@H]1C [Moxidectin] | 53.3
CCOc1ccc2ccccc2c1C(=O)N[C@@H]1C(=O)N2[C@@H]1SC(C)(C)[C@@H]2C(=O)O [Nafcillin Sodium] | 108
C[C@@H](O)[C@H]1C(=O)N2C(C(=O)O)=C(S[C@@H]3CN[C@H](CNS(N)(=O)=O)C3)[C@H](C)[C@H]12 [Doripenem Hydrate] | 97.5
NC(=O)c1ccc(-c2nc(-c3ccc4c(c3)OCCO4)c(-c3ccccn3)[nH]2)cc1 | 97.6
O=C1CCc2c(ccc3ccccc23)O1 [Splitomicin] | 99.5
Cc1nc(-c2cn3c(n2)-c2ccc(-c4cnn(C(C)(C)C(N)=O)c4)cc2OCC3)n(C(C)C)n1 | 40.1
CN(CCOc1ccc(NS(C)(=O)=O)cc1)CCc1ccc(NS(C)(=O)=O)cc1 [Dofetilide (Tikosyn)] | 101
COC1CCN(C(=O)c2cc(Cc3n[nH]c(=O)c4ccccc34)ccc2F)CC1 | 34.7
Cc1[nH]c(=O)c(C#N)cc1-c1ccncc1 [Milrinone (Primacor)] | 99.1
CC(C)C[C@H](NC(=O)[C@@H](NC(=O)c1cccc(-c2ccccc2)n1)[C@@H](C)O)B(O)O | 0.44

Compound | cell viability [%]
CC(C)(C#N)c1cc(Cn2cncn2)cc(C(C)(C)C#N)c1 [Anastrozole] | 99.1
CC(ONC(=O)c1cc(C(F)(F)F)cc(C(F)(F)F)c1)C(=O)Nc1ccc(Cl)cc1 (configuration not stated) | 93.2
CS(=O)(=O)Nc1cc2occ(NC=O)c(=O)c2cc1Oc1ccccc1 [Iguratimod] | 108
CC1(C)CC[C@]2(C(=O)O)[C@H](O)C[C@]3(C)C(=CC[C@@H]4[C@@]5(C)CC[C@H](O)[C@@](C)(C=O)[C@@H]5CC[C@]43C)[C@@H]2C1 [Quillaic acid] | 91.7
C[C@@H]1O[C@@H](O[C@H]2[C@H](O[C@H]3CC[C@@]4(C)[C@@H](CC[C@]5(C)[C@@H]4CC=C4[C@@H]6CC(C)(C)CC[C@]6(C(=O)O)CC[C@]45C)[C@]3(C)CO)OC[C@H](O[C@@H]3O[C@H](CO)[C@@H](O)[C@H](O)[C@H]3O)[C@@H]2O)[C@H](O)[C@H](O)[C@H]1O [Pulsatilla saponin D] | 0.59
C=C1CCC[C@]2(C)C=C3OC(=O)C(C)=C3C[C@@H]12 [Atractylenolide I] | 103
C#CCN[C@@H]1CCc2ccccc21 [Rasagiline mesylate] | 104
CN1CC[C@H](c2c(O)cc(O)c3c(=O)cc(-c4ccccc4Cl)oc23)[C@H](O)C1 [Flavopiridol (Alvocidib)] | 0.32
O=C(O)[C@H]1CSC(c2nc3ccc(O)cc3s2)=N1 [D-Luciferin] | 90.7
CCCCCCOC(=O)c1cc(=O)c(O)c2c(O)c(O)c(OC)cc2c1 | 58.9
CC1(C)OC(=O)C=C[C@]2(C)[C@H]3CC[C@@]4(C)[C@H](c5ccoc5)OC(=O)[C@H]5O[C@]54[C@]3(C)C(=O)C[C@@H]12 [Obacunone] | 102
Cc1cc(/N=N/c2ccc(S(=O)(=O)Nc3ccccn3)cc2)c(N)cc1O | 34.8
CC(C)OC(=O)CCC/C=C\C[C@@H]1[C@@H](CC[C@@H](O)CCc2ccccc2)[C@H](O)C[C@@H]1O [Latanoprost] | 103
COc1c(O[C@@H]2O[C@H](CO)[C@@H](O)[C@H](O)[C@H]2O)cc2occ(-c3ccc(O)cc3)c(=O)c2c1O [Tectoridin] | 96.1
Cc1ccccc1C(OCCN(C)C)c1ccccc1 (configuration not stated) [Orphenadrine citrate (Norflex)] | 98.1
CCCCCCCCCCCCCCCC(=O)O[C@@H]1[C@@H](O)[C@@H](O)[C@@H]([C@H](NC(=O)[C@@H]2C[C@@H](CCC)CN2C)[C@H](C)Cl)O[C@@H]1SC [Clindamycin palmitate HCl] | 105
CN(C)c1ccc(-c2nc3ncc(Cl)c(N4CCN(CC(=O)Nc5nccs5)CC4)c3[nH]2)cc1 | 87.5
C[C@]12CC[C@@H]3c4ccc(O)cc4CC[C@H]3[C@@H]1CC[C@@H]2O [Estradiol] | 98.6
COc1cc(OCc2cccc(-c3ccccc3)c2C)cc(OC)c1CN1CCCC[C@H]1C(=O)O [PD-1/PD-L1 inhibitor 1] | 95.3
